Measured values published in ChEMBL document CHEMBL3988442, “University of Dundee, Small-Polar-MMV Screening Library” (2021).
For some of these results: Entries with a potency or affinity are not part of this list.

Key:
Parameters in all cases: scale not given: direction of the effect not stated beside the values
[1] = target: Protein translocase subunit SecA (Escherichia coli (strain K12)) (UniProt P10408); assay: Assay to Identify E. coli SecA ATPase Inhibitors; type: functional; conditions: 30 µM
[2] = target: T1, Ubiquitin-activating enzyme e1, putative (Leishmania donovani (strain BPK282A1)) (UniProt E9BSI1); assay: Leishmania donovani Ubiquitin Activating Enzyme (LdE1); type: functional; conditions: 30 µM
T1 sequence (whole entry): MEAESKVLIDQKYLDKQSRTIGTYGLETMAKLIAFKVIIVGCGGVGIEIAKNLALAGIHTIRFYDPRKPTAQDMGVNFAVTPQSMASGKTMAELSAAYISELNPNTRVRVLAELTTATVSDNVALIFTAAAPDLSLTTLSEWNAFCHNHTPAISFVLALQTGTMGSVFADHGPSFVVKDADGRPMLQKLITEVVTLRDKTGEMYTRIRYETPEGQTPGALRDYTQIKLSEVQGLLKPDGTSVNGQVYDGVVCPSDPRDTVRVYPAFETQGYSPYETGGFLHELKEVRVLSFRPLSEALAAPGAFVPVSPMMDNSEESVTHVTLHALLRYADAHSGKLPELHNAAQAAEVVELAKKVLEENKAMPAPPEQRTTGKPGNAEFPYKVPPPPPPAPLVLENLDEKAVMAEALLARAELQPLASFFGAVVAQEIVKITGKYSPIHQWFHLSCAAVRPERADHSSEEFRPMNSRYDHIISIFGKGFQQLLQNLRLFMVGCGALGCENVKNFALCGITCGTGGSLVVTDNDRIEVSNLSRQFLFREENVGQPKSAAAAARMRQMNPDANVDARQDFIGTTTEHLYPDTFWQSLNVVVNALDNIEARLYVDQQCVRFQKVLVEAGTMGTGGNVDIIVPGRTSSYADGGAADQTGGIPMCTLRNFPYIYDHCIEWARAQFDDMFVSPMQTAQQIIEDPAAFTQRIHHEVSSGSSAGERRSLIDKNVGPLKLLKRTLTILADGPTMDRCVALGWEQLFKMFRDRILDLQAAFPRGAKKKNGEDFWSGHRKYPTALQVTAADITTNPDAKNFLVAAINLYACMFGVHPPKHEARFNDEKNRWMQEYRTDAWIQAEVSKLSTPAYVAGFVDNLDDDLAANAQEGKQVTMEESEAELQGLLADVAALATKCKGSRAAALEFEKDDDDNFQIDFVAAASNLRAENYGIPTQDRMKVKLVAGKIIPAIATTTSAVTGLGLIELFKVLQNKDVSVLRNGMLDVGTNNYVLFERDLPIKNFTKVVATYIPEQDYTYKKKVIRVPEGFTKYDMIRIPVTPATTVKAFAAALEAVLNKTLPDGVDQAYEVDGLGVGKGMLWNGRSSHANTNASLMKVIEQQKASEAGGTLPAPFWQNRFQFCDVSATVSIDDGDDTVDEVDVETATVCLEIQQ

[3] = target: AMP-activated protein kinase, AMPK (Homo sapiens) (UniProt P54646+O43741+P54619+Q9UGJ0+Q9Y478+Q13131+Q9UGI9); assay: AMP-dependent Kinase enzyme assay. An in vitro enzyme assay that detects ADP turnover that is directly proportional to AMPK activity. This uses naive AMPK that is activated during the assay with MK-8722; type: functional; conditions: 30 µM
[4] = target: Sialic acid-binding Ig-like lectin 9 (Homo sapiens) (UniProt Q9Y336); assay: Hs-Siglec9 ALPHAscreen SOP 20170721; conditions: 10 µM
Trypanosoma cruzi = assay: Trypanosoma cruzi phosphomannomutase and mannose-1-phosphate guanylyltransferase assay; type: functional; conditions: 10 µM
[5] = target: T2, Arginase-2, mitochondrial (Homo sapiens) (UniProt P78540); assay: in vitro enzyme assay to detect the production of urea directly proportional to the activity of Arginase II; type: functional; conditions: 33.3 µM; note: in the data most compounds retested in dose-response had high values
T2 sequence (whole entry): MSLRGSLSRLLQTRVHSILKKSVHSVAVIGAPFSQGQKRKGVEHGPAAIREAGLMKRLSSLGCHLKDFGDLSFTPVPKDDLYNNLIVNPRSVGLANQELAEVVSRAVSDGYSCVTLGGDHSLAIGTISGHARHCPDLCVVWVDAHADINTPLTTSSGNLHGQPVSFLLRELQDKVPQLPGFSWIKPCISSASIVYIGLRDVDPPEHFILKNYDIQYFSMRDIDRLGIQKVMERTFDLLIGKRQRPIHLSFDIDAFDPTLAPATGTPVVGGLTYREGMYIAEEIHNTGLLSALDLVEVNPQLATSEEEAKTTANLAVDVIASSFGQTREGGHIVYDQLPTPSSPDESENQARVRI

[6] = target: T3, Proteasome subunit beta (Trypanosoma cruzi) (UniProt O96673); assay: Trypanosoma cruzi proteasome chymotrypsin-like activity (TcProtChymo) assay.; note: in the data most compounds retested in dose-response had high values; type: functional; conditions: 9.37 µM
T3 sequence (whole entry): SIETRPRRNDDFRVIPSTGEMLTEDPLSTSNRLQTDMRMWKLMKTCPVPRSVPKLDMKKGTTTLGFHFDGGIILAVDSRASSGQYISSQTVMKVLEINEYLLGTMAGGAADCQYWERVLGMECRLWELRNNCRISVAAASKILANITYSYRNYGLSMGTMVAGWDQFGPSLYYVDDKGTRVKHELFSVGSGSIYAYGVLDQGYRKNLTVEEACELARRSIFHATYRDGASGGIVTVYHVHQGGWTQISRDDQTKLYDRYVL

Homo sapiens = species: Homo sapiens; assay: To identify inhibition of the IFN signalling (Jak-Stat) pathway via expression of an eGFP reporter gene under the control of an IFN-stimulated response element (ISRE) containing MxA promoter.; type: functional; conditions: 30 µM
[7] = target: T4, Tyrosyl-tRNA synthetase, putative (Trypanosoma cruzi (strain CL Brener)) (UniProt Q4DSP6); assay: Trypanosoma cruzi tyrosyl tRNA synthetase (TcYRS) _High Tyrosine SOP; type: functional; conditions: 30 µM; note: in the data most compounds retested in dose-response had high values
T4 sequence (whole entry): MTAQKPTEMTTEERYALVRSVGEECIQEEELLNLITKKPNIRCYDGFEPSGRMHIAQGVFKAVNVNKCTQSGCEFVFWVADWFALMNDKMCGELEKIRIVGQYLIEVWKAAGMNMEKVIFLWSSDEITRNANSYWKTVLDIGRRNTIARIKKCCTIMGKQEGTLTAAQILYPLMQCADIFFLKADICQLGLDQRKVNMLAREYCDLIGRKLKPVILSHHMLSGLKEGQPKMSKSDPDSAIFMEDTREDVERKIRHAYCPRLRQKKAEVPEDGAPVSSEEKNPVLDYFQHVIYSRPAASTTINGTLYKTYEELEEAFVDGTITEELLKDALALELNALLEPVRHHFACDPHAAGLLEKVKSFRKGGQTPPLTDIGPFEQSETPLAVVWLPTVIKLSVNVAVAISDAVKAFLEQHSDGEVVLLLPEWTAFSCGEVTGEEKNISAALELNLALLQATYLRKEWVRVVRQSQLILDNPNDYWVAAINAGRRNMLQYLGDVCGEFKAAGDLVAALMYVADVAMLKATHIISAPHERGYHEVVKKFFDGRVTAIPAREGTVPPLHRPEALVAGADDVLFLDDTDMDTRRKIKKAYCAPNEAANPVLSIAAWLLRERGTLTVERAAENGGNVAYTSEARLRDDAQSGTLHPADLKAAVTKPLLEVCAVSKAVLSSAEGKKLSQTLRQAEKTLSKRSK

[8] = target: T4, Tyrosyl-tRNA synthetase, putative (Trypanosoma cruzi (strain CL Brener)); assay: Trypanosoma cruzi tyrosyl tRNA synthetase (TcYRS) SOP; type: functional; conditions: 30 µM
[9] = target: Chromo domain-containing protein 1 (Saccharomyces cerevisiae (strain ATCC 204508 / S288c) (Baker's yeast)) (UniProt P32657); assay: ScCHD-1 Enzyme Inhibition Assay; type: functional; conditions: 30 µM; note: in the data most compounds retested in dose-response had high values
Chain of Chromo domain-containing protein 1 (Saccharomyces cerevisiae (strain ATCC 204508 / S288c) (Baker's yeast)) (P32657 whole entry, the tested form may be a part): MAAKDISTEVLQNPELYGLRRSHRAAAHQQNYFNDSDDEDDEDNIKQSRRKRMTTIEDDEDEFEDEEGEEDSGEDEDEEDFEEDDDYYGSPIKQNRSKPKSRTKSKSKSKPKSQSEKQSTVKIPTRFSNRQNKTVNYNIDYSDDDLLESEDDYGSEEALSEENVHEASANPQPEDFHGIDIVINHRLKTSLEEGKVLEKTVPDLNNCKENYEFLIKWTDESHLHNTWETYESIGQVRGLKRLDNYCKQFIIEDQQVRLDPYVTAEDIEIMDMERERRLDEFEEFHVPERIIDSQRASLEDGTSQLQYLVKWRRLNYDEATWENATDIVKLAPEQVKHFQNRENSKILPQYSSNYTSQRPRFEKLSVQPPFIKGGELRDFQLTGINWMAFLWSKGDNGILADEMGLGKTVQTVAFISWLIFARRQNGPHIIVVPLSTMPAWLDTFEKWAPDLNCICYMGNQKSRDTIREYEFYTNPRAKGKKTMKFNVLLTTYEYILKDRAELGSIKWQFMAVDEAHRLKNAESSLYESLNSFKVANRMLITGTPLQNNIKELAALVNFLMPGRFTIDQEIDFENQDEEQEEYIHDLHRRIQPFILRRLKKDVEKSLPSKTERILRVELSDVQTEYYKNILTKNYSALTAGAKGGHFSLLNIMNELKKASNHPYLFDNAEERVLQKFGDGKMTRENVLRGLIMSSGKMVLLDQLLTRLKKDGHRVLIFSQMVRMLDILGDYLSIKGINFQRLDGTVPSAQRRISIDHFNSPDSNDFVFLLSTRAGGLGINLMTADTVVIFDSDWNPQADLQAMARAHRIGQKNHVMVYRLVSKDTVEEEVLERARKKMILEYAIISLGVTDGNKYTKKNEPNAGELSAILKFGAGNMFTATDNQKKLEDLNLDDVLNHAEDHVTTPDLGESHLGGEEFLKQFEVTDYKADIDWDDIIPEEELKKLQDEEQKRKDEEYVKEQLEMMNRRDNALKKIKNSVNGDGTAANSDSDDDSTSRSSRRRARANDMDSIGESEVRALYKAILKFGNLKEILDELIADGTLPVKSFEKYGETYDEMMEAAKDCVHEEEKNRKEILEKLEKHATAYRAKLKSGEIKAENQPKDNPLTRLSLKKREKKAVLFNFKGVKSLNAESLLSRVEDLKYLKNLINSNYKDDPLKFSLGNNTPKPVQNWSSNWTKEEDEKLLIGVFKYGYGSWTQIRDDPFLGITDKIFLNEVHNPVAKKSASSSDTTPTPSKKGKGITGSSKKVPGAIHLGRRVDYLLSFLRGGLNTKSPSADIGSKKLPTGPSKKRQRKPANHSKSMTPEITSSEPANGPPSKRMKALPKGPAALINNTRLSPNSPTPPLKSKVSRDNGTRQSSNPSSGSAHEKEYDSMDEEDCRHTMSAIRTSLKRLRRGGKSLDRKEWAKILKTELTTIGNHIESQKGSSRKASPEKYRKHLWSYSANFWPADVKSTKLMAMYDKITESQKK

Chain of Sialic acid-binding Ig-like lectin 9 (Homo sapiens) (Q9Y336 whole entry): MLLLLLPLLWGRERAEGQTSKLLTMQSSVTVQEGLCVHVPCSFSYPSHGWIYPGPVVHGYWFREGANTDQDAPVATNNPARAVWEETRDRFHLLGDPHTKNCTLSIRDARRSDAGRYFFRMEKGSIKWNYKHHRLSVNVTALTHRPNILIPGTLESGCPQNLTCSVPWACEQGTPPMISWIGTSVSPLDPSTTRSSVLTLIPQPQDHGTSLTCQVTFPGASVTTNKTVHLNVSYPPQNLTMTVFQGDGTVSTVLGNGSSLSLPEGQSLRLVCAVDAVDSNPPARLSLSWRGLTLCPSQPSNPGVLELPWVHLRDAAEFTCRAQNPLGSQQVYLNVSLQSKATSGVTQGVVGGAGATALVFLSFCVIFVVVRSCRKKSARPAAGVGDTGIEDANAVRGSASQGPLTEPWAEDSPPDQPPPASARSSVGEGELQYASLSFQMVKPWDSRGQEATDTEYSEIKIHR
Chain of Protein translocase subunit SecA (Escherichia coli (strain K12)) (P10408 whole entry): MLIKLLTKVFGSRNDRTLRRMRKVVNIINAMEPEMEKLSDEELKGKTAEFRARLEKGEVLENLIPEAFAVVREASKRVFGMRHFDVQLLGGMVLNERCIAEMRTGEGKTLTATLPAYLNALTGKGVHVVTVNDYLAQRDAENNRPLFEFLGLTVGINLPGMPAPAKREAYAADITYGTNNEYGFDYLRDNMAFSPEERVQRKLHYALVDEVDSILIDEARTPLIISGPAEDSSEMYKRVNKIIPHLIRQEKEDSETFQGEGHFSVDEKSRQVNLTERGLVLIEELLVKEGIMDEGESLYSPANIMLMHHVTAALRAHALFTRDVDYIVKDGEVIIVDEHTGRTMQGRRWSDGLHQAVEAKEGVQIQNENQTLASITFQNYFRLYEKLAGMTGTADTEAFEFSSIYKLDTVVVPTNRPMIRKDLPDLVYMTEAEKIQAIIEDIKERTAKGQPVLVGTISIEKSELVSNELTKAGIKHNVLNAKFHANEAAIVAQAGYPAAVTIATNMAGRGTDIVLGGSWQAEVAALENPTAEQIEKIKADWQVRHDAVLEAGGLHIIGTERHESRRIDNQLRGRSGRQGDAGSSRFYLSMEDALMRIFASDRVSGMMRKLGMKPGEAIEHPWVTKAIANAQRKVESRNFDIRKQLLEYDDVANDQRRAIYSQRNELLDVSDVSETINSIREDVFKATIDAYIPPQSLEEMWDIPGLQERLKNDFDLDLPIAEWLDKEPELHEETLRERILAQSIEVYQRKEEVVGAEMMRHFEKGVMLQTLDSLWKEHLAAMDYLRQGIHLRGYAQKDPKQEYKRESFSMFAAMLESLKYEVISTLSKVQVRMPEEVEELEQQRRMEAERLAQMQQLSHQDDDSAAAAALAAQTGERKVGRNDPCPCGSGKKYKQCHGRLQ

SMILES | Percent Effect [1] [%] | Percent Effect [2] [%] | Percent Effect [3] [%] | Percent Effect [4] [%] | Percent Effect (Trypanosoma cruzi) [%] | Percent Effect [5] [%] | Percent Effect [6] [%] | Percent Effect (Homo sapiens) [%] | Percent Effect [7] [%] | Percent Effect [8] [%] | Percent Effect [9] [%]
CCN(Cc1ccc2c(c1)OCO2)Cc1nc(C)no1 | 2.35 | 18.9 | -7.63 | -8.65 | -8.96 | 2.4 | 14.9 | 18.6 | 4.43 | 6.17 | -4.89
O=C(Cc1cccc(Cl)c1)N[C@@H]1CCNC[C@H]1O | -6.4 | 18.9 | -5.86 | 31.3 | 4.2 | 19.1 | 9.7 | 0.775 | 5.38 | 16.1 | -13.7
CCOCCOc1ccccc1C(=O)N1CCCC(c2ncc[nH]2)C1 (stereo not given) | -3.41 | 8.22 | 11.4 | 0.341 | 0.979 | 3.64 | 23.2 | 6.64 | 8.6 | 17.5 | -11.5
CCn1ncc2c1C(COC)CN(Cc1ccsc1)C2 (stereo not given) | -3.96 | 18.9 | -9.13 | 5.54 | 1.47 | 1.24 | 6.95 | 5.76 | 7.53 | 16.1 | -11.9
Cc1cnc2n(c1=O)C(CC(=O)NCc1cc(-c3cccs3)on1)CS2 (stereo not given) | -0.436 | 20.8 | 11.4 | -23.7 | 1.28 | 5.81 | 6.79 | 28.9 | 2.12 | 16.7 | -11
CS(=O)(=O)N1CCCC12CCCN(S(=O)(=O)c1cc(F)cc(F)c1)C2 (stereo not given) | -5.6 | -8.11 | 3.16 | -10 | -3.23 | -2.23 | 10 | 14.4 | 0 | -1.24 | -0.985
CCc1nccn1C1CCCN(C(=O)c2ccc3[nH]cnc3c2)C1 (stereo not given) | -7.22 | 2.63 | 2.64 | 2.2 | 5.36 | 1.18 | 9.3 | 7.56 | 8.51 | 10.4 | -0.611
O=C(NC[C@]12COC[C@H]1CN(C1CCOCC1)C2)c1ccco1 | -5.25 | 10.7 | 4.78 | -6.09 | -2.17 | 8.16 | 12.8 | 5.24 | 9.57 | 8.97 | 0.371
O=C(CCc1ccsc1)NCC1CCN(c2ccccc2)C1 (stereo not given) | 0.538 | -6.94 | -4.41 | -4.12 | -6.51 | 5.3 | 18.4 | 9.93 | 6.32 | 7.69 | -1.39
CS(=O)(=O)N1CCCCCC1C1CCN(c2ncccn2)CC1 (stereo not given) | -4.78 | 2.63 | 2.07 | 1.83 | -4.13 | -1.92 | 2.17 | 24.7 | 1.47 | 7.32 | 0.0825
O=C(c1ccccc1-n1cccn1)N1CCCN(c2cccnn2)CC1 | -2.4 | -15.6 | 5.31 | 10.5 | -0.294 | 1.05 | 9.46 | -6.03 | 0.952 | 9.41 | -13.5
Cc1nc(N2CCN(C(=O)c3ccc(O)cc3)CC2)c2cnn(C)c2n1 | -0.631 | 0 | -5.77 | 5.23 | -2.74 | 1.6 | -2.88 | 15.3 | -2.46 | -6.17 | 0.501
COc1cccc(CNCc2nnc3n2CC(C(F)(F)F)CC3)c1 (stereo not given) | 0.608 | -2.7 | -0.757 | 8.38 | 1.27 | 45.4 | 5.92 | 9.33 | 6.45 | 16.1 | -13
Cc1nccc(C2CN(Cc3cc[nH]n3)CCO2)n1 (stereo not given) | -1.51 | 1.35 | 9.42 | 3.04 | -1.98 | -1.16 | 4.84 | -10.9 | 0 | 3.9 | -12.4
CCC(CC)NC(=O)Cn1nc(C)nc1-c1ccccc1 | -4.52 | 16.2 | -5.72 | 3.26 | -6.32 | -1.2 | 3.6 | 21.4 | 6.4 | 11.1 | -8.07
COCC(=O)N1CCC2(CC1)COCCN2CCN(C)C | 0.864 | -5.33 | -0.00705 | 4.73 | -1.93 | -50 | 0.342 | -11.3 | 3.12 | -5 | 0.531
COc1ccc(OC)c(NC(=O)NCC(O)c2ccc(F)c(F)c2)c1 (stereo not given) | -0.0799 | 8.86 | 8.98 | -1.21 | -5.44 | 3.23 | 15.6 | 9.13 | -1.04 | 5.06 | -21.5
Cc1nc(CN2CCC(C(=O)O)(n3ccc(-c4ccco4)n3)CC2)co1 | -6.11 | 8.22 | -0.438 | 4.25 | 0 | -0.399 | 12.9 | 23.4 | 1.04 | 3.7 | -0.0478
CCOCC(O)CN1CCN(C(=O)c2ccc(OC)cc2F)CC1 (stereo not given) | -4.94 | 18.2 | -0.292 | 4.59 | 1.87 | 2.85 | 0.676 | 13.6 | 7.77 | 14.6 | -9.36
CCc1ncc(CN(C)C(=O)Nc2cccnc2N2CCCC2)s1 | -6.28 | 13.2 | -27.9 | 8.15 | 7.38 | 1.8 | 10.4 | -11.4 | 5.42 | 13.6 | -1.2
